Results filed as inconclusive are left out. Activity calls are given as the source filed them. The calls were made as follows, unless noted: active = hit-call score of the fitted dose curve at least 0.9, where 1 is the maximum; inactive = score below 0.9.
Legend:
[1] = CCTE_Shafer_MEA_dev_firing_rate_mean: CCTE's Neural Network Formation Assay for Mean Firing Rate, Shafer Lab (AID 2284031)
How it was run: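 Primary rat cortical neurons on 48-well, 16-electrode MEAs (PEI-coated, laminin at plating), exposed from day 0 with compound renewed at DIV 5 and 9. Spikes recorded DIV 5, 7, 9, 12; well-mean firing rate collapsed to trapezoidal AUC, loss-of-signal vs DMSO.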

[2] = CCTE_Shafer_MEA_dev_per_burst_spike_percent: CCTE's Neural Network Formation Assay for Percent of Spikes in a Burst, Shafer Lab (AID 2284032)
How it was run: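 Rat primary cortical neurons on 16-electrode MEA wells, dosed from plating day 0 for 12 days with renewal on DIV 5 and 9; spikes-in-bursts percentage averaged over bursting electrodes, collapsed as AUC across days 5, 7, 9, 12; loss direction versus DMSO.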

[3] = CCTE_Shafer_MEA_dev_burst_rate: CCTE's Neural Network Formation Assay for Burst Rate, Shafer Lab (AID 2284042)
How it was run: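 Exposure ran continuously over 12 days of network development in rat cortical cultures, with compound refreshed during full media changes on DIV 5 and 9. Single-electrode bursts per recording time, well-mean over active electrodes, trapezoidal AUC across days 5–12, fitted downward relative to DMSO.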

[4] = CCTE_Shafer_MEA_dev_per_burst_interspike_interval: CCTE's Neural Network Formation Assay for Burst Interspike Interval, Shafer Lab (AID 2284044);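 also: mean spike spacing inside bursts as AUC over recordings on days 5 7 9 12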
How it was run: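 Rat cortical primary cultures, 16 electrodes/well; compound from plating, renewed with full media change DIV 5 and 9. Spikes via adaptive detector; per-burst ISI well-mean over active bursting electrodes; AUC of DIV 5/7/9/12 recordings; loss-direction fit vs DMSO.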

[5] = CCTE_Shafer_MEA_dev_burst_duration_mean: CCTE's Neural Network Formation Assay for Mean Burst Duration, Shafer Lab (AID 2284045)
How it was run: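 Primary rat cortical neurons on 48-well 16-electrode MEA plates, exposed from day 0 with renewal at DIV 5 and 9; spontaneous activity recorded on days 5, 7, 9, 12. Well-mean burst duration across bursting electrodes, collapsed as trapezoidal AUC; DMSO baseline.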

[6] = CCTE_Shafer_MEA_dev_interburst_interval_mean: CCTE's Neural Network Formation Assay for Mean Interburst Interval, Shafer Lab (AID 2284046);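 also: well-mean interburst interval of bursting electrodes as AUC over four recording days; curve fitted for decrease in interburst interval relative to DMSO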
How it was run: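 Primary rat cortical neurons on PEI-coated 48-well MEA plates (laminin added with cells at plating) (16 electrodes/well), exposed from plating day 0 with renewal at DIV 5 and 9. Mean inter-burst interval averaged over bursting electrodes, AUC across days 5, 7, 9, 12; DMSO baseline.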

[7] = CCTE_Shafer_MEA_dev_inter_network_spike_interval_mean: CCTE's Neural Network Formation Assay for Mean Inter-network Spike Interval, Shafer Lab (AID 2284047)
How it was run: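 Mean time between consecutive network-spike peaks, recorded extracellularly (adaptive spike detection) on DIV 5, 7, 9 and 12, summarized as trapezoidal AUC. Rat cortical cultures on MEAs dosed continuously days 0–12, re-dosed at feeds; loss-of-signal fit relative to DMSO.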

[8] = CCTE_Shafer_MEA_dev_network_spike_number: CCTE's Neural Network Formation Assay for Number of Network Spikes, Shafer Lab (AID 2284048);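 also: synchronized bursts across electrodes counted on days 5 7 9 12 and integrated as AUC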
How it was run: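 Primary rat cortical neurons on PEI/laminin 48-well MEA plates, dosed from plating day 0 for 12 days, renewed at DIV 5 and 9. Network spike counts recorded DIV 5, 7, 9, 12, collapsed as trapezoidal AUC; DMSO baseline.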

[9] = CCTE_Shafer_MEA_dev_network_spike_peak: CCTE's Neural Network Formation Assay for Mean Number of Electrodes in Network Spike, Shafer Lab (AID 2284049)
How it was run: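 Network-spike peak electrode count from recordings on days 5, 7, 9 and 12 was combined as trapezoidal area under the curve. Rat cortical cultures were treated continuously from plating, with compound renewed at each feed (DIV 5, 9); fits versus DMSO.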

[10] = CCTE_Shafer_MEA_dev_spike_duration_mean: CCTE's Neural Network Formation Assay for Mean Spike Duration, Shafer Lab (AID 2284051);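 also: mean network spike duration pooled as area under curve over DIV 5 to 12 recordings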
How it was run: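 Spontaneous activity was recorded on days 5, 7, 9 and 12 from rat cortical cultures grown on microelectrode arrays and dosed continuously from day 0, with media and compound renewed after the DIV 5 and 9 recordings. Network-spike duration was collapsed by area under the curve.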

[11] = CCTE_Shafer_MEA_dev_per_network_spike_spike_number_mean: CCTE's Neural Network Formation Assay for Mean Number of Spikes in a Network Spike, Shafer Lab (AID 2284053)
How it was run: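 Mean spike count within each network spike, taken in a 0.05 s window at its peak, was recorded on days 5, 7, 9 and 12 and integrated as trapezoidal area under the curve. Rat cortical cultures on MEA plates received continuous compound from day 0, refreshed at medium changes on DIV 5 and 9.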

[12] = CCTE_Shafer_MEA_dev_per_network_spike_spike_percent: CCTE's Neural Network Formation Assay for Percent of Spikes in a Network Spike, Shafer Lab (AID 2284054)
How it was run: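 Rat primary cortical neurons were grown on 48-well MEA plates (16 electrodes/well), exposed from plating day 0 through day 12, with treatment renewed on DIV 5 and 9. Percent of spikes within 0.05 s network-spike peaks was measured, summarised as AUC across days 5, 7, 9, 12.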

[13] = CCTE_Shafer_MEA_dev_LDH: CCTE's Lactate Dehydrogenase Assay for Cytotoxicity in the Neural Network Formation Assay, Shafer Lab (AID 2284068; active = hit-call score of the fitted dose curve at least 0.9, where 1 is the maximum;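 also: exposure for twelve days from plating with re-dosing on DIV 5 and 9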)
How it was run: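 Primary rat cortical neurons were cultured on PEI-coated MEA plates and exposed from plating through day 12, with compound renewed at medium changes on DIV 5 and 9. LDH activity was read spectrophotometrically; loss of signal versus DMSO indicates reduced viability.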

[14] = CCTE_Shafer_MEA_dev_AB: CCTE's Alamar Blue Assay for Cytotoxicity in the Neural Network Formation Assay, Shafer Lab (AID 2284083; active = hit-call score of the fitted dose curve at least 0.9, where 1 is the maximum;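 also: resazurin reduction fluorescence as viability of cultured neurons; twelve days of exposure from plating with re-dosing on DIV 5 and 9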)
How it was run: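 Resazurin fluorescence, relative to DMSO, gauges viability after twelve days of exposure that began at plating of rat cortical neurons (1.5 x 10^5 cells/well, 48-well MEA); treatment renewed with full medium exchange on DIV 5 and 9.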

[15] = CCTE_Shafer_MEA_dev_mutual_information_norm: CCTE's Neural Network Formation Assay for Mutual Information Normalization, Shafer Lab (AID 2284091)
How it was run: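 Primary rat cortical neurons on PEI-coated 48-well MEA plates, 1.5 x 10^5 cells/well, exposed from day 0 through day 12 with re-dosing at DIV 5 and 9. Mutual information between electrodes recorded days 5, 7, 9, 12; trapezoidal AUC, loss-of-signal fit versus DMSO.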

[16] = IUF_NPC1b_proliferation_BrdU_72hr: Leibniz Research Institute for Environmental Medicine (IUF) 72-hour Neural Progenitor Cell Bromodeoxyuridine (BrdU) Proliferation Assay (NPC1b) (AID 2284207)
How it was run: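 BrdU luminescence ELISA quantified DNA synthesis over the last 16 h of a 72 h exposure, fitted against DMSO. Primary hNPC spheres from gestational week 16-19 cortex grown with EGF/FGF at 37C, pH 7.2-7.6.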

[17] = IUF_NPC1_viability_72hr: Viability Assessment at 72 hours in the Leibniz Research Institute for Environmental Medicine (IUF) Neural Progenitor Cell Proliferation Assay (NPC1) (AID 2284209)
How it was run: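 Human fetal-cortex neural progenitor spheres (0.25–0.35 mm, one per well) grown in EGF/FGF proliferation medium at 37C, pH 7.2-7.6, exposed 72 h without renewal; viability read as alamar blue resazurin-to-resorufin fluorescence relative to DMSO.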

[18] = CCTE_Mundy_HCI_Cortical_Synap_Neur_Matur_NeuriteSpotCountPerNeuriteLength: CCTE's Synaptogenesis and Neurite Maturation Assay in rat cortical cells for Neurite Spot Count per Neurite Length, Mundy Lab (AID 2284210)
How it was run: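 Rat primary cortical cultures, AraC added at DIV 5 to suppress glia; chemical exposure from DIV 7 to DIV 12. Fixed cells stained for MAP2 and synaptophysin plus Hoechst; synaptophysin puncta per neurite length quantified by high-content imaging, relative to DMSO.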

[19] = CCTE_Mundy_HCI_Cortical_Synap_Neur_Matur_BPCount: CCTE's Synaptogenesis and Neurite Maturation Assay in rat cortical cells for Branch Point Count, Mundy Lab (AID 2284211)
How it was run: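 Branch point number is quantified by automated imaging of fluorescently labelled neurites and synapses in rat primary cortical neurons exposed from DIV 7 to DIV 12. Activity is analysed relative to DMSO negative control.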

[20] = CCTE_Mundy_HCI_Cortical_NOG_NeuriteCount: CCTE's Neurite Outgrowth Assay in rat cortical cells for Neurite Count, Mundy Lab (AID 2284212);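 also: cells fixed about two days after chemical exposure began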
How it was run: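 Neurite number per cell from high-content imaging of betaIII-tubulin immunostaining, with Hoechst nuclear counterstain.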

[21] = CCTE_Mundy_HCI_Cortical_Synap_Neur_Matur_NeuriteLength: CCTE's Synaptogenesis and Neurite Maturation Assay in rat cortical cells for Neurite Length, Mundy Lab (AID 2284214)
How it was run: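 Rat primary cortical cells were plated, treated with AraC at DIV 5 to arrest glial growth, then chemical-dosed with media change at DIV 7 through DIV 12. Fixed cells stained for MAP2, synaptophysin and Hoechst; neurite length quantified by high-content imaging.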

[22] = CCTE_Mundy_HCI_Cortical_Synap_Neur_Matur_NeuriteSpotCountPerNeuron: CCTE's Synaptogenesis and Neurite Maturation Assay in rat cortical cells for Neurite Spot Count per Neuron Count, Mundy Lab (AID 2284215)
How it was run: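 Rat primary cortical cells received AraC at DIV 5, then chemicals with a media change at DIV 7, and were fixed at DIV 12. Synaptophysin puncta on MAP2-stained neurites per neuron were counted by high-content imaging, fitted relative to DMSO.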

[23] = CCTE_Mundy_HCI_Cortical_Synap_Neur_Matur_SynapseCount: CCTE's Synaptogenesis and Neurite Maturation Assay in rat cortical cells for Synapse Count, Mundy Lab (AID 2284218)
How it was run: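 Rat primary cortical cells in 96-well plates received AraC at DIV 5 and were dosed with chemicals at DIV 7 with media change, through DIV 12 (288.33 h). Synapses per neuron counted by high-content imaging of MAP2/synaptophysin/Hoechst staining, versus DMSO baseline.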

[24] = CCTE_Mundy_HCI_hN2_NOG_NeuriteCount: CCTE's Neurite Outgrowth Assay in human hN2 cells for Neurite Count, Mundy Lab (AID 2284219; active = hit-call score of the fitted dose curve at least 0.9, where 1 is the maximum)
How it was run: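 In this morphology assay, hNP1-derived neurons received test chemical 2 h post-plating and were fixed two days later in warm paraformaldehyde/sucrose containing Hoechst 33342. Neurites, labelled by rabbit anti-βIII-tubulin (1:800) and Alexa Fluor-488 (1:500), were counted automatically.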

[25] = CCTE_Mundy_HCI_hN2_NOG_NeuronCount: CCTE's Neurite Outgrowth Assay in human hN2 cells for Neuron Count, Mundy Lab (AID 2284221; active = hit-call score of the fitted dose curve at least 0.9, where 1 is the maximum)
How it was run: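 Read-out is the number of betaIII-tubulin-positive neurons imaged by automated high-content analysis, with DMSO as negative control.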

[26] = CCTE_Mundy_HCI_Cortical_Synap_Neur_Matur_NeuriteCount: CCTE's Synaptogenesis and Neurite Maturation Assay in rat cortical cells for Neurite Count, Mundy Lab (AID 2284222);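 also: exposure from day 7 to day 12 in vitro with readout at day 12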
How it was run: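 Rat cortical neurons, 96-well; AraC DIV 5; chemical + media change DIV 7; end DIV 12. Fix PFA/Hoechst, anti-MAP2 + anti-synaptophysin IF. HCI neurite count vs DMSO baseline.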

[27] = CCTE_Mundy_HCI_Cortical_Synap_Neur_Matur_CellBodySpotCount: CCTE's Synaptogenesis and Neurite Maturation Assay in rat cortical cells for Cell Body Spot Count, Mundy Lab (AID 2284223)
How it was run: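 Rat primary cortical cultures received AraC at DIV 5 to arrest glia, were dosed with chemical at DIV 7 with media change, and were fixed at DIV 12 (288.33 h). Synaptophysin puncta on MAP2-positive cell bodies per neuron were counted by high-content imaging versus DMSO.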

[28] = CCTE_Mundy_HCI_Cortical_NOG_BPCount: CCTE's Neurite Outgrowth Assay in rat cortical cells for Branch Point Count, Mundy Lab (AID 2284237)
How it was run: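 Measured 50.33 h after dosing, this morphology endpoint uses rat primary cortical cultures labelled for betaIII-tubulin. Branch points are quantified by high-content imaging, with DMSO as negative control and baseline.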

[29] = CCTE_Mundy_HCI_hNP1_Casp3_7: CCTE's Caspase-Glo 3/7 Assay in human neuroprogenitor cells for Apoptosis, Mundy Lab (AID 2284240)
How it was run: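 Luminescent caspase-3/7 readout, 26.5 h post-dose, in human neural progenitor cells from WA09 embryonic stem cells. Cells grew 40–44 h at 37 °C, 5% CO2 before chemical addition. Activity analysed as signal increase over DMSO baseline.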

[30] = CCTE_Mundy_HCI_hNP1_CellTiter: CCTE's Cell Titer-Glo 2 Assay in human neuroprogenitor cells for Viability, Mundy Lab (AID 2284241; active = hit-call score of the fitted dose curve at least 0.9, where 1 is the maximum)
How it was run: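 Viability read as luminescent ATP content (CellTiter-Glo, 30 min room temperature) twenty-four hours after dosing, relative to DMSO. Cells: WA09-derived hNP1 neuroprogenitors on poly-L-ornithine/laminin, plated 40 to 44 hours before chemical.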

Measured: AC50

F
active: [16] 1040 µM | [17] 2640 µM
inactive: all other assays above
